NS3h inh CB: hepatitis C NS3 helicase inhibition, primary screen | NS3h Cy5-dT15 DNA binding, fluorescence polarization | inhibition, % at 100 µM | 16,000 compounds, 1.6% hits | AID 687043;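 active means inhibition above the average over every tested compound plus 3 SD, cut at about 40% in these data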
Cy5 interf NS3h: counter-screen for HCV NS3 helicase inhibitors: fluorescence interference | Cy5-dT15 DNA with NS3h; actives lie on both sides; signal over control mean, under 1 quenches | 16,000 compounds, 6% hits | fluorescence interference ratio at 100 µM;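 active means compound fluorescence over control fluorescence at most 0.8, a quencher, or at least a set upper limit, an enhancer; inactive means ratio between 0.8 and the set upper limit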
* = called active by the depositor. Rows were chosen to be rich in hits. Some 6.8% of all compounds tested hit in one or more screens of this group.

SMILES	NS3h inh CB	Cy5 interf NS3h
O=C1CSC(=Nc2ccc(O)cc2)N1	4	0.99
COc1cccc(N2C(=O)C(=O)C(=C(O)c3ccccc3)C2c2ccccc2Cl)c1 (configuration not stated)	21	0.73*
O=C1C(=O)N(c2nc3ccccc3s2)C(c2ccccc2F)C1=C(O)c1ccccc1 (configuration not stated)	6	0.95
CC(C)n1c(O)c(C2=c3cc(Br)ccc3=NC2=O)sc1=S	8	1
Cc1cccc(NC(=O)C2CC(=O)N=C(N)S2)c1 (configuration not stated)	-2	1
COc1ccc(NC(=O)c2ccc(Cl)cc2)cc1Cl	-2	1
CCOc1ccc(C2=C/C(=C/c3cccs3)C(=O)O2)cc1	44*	0.99
COc1cccc(/C=C2/C=C(c3ccc(C)cc3)OC2=O)c1OC(C)=O	4	1
O=c1c2ccccc2nc(/C=C/c2ccc3c(c2)OCO3)n1-c1cccc2ccccc12	5	0.98
O=C(CN(c1ccc(F)cc1)S(=O)(=O)c1ccccc1)Nc1ccccc1Br	11	0.97
Cc1ccc(-c2nc3cc(NC(=O)C(C)C)ccc3o2)cc1	17	1
CC(=O)N=C1SC2CS(=O)(=O)CC2N1c1c(Cl)cccc1Cl (configuration not stated)	12	1.3*
COc1ccc(N2C(=O)CC(Sc3nnc(-c4ccccc4)n3-c3ccccc3)C2=O)cc1 (configuration not stated)	4	0.99
CN(C)/C=C1/CCc2c([nH]c3ccccc23)C1=O	10	0.92
COc1ccc(CN2CCN(Cc3cccc(C)c3)CC2)cc1OC	-8	1.1
CC1=NN(c2ccc(C)c(C)c2)C(=O)/C1=C/c1ccc([N+](=O)[O-])o1	20	0.68*
CCOCCOC(=O)c1ccc(NC(=O)c2ccco2)cc1	2	1
CC(C)(C)NC(=O)c1cc2nc(-c3ccccc3)cc(C(F)(F)F)n2n1	1	0.57*
O=C(Nc1ccc(Cl)cn1)c1ccc(-c2ccc([N+](=O)[O-])cc2)o1	-16	0.82
COc1cccc(OCCOc2cccc(/C=C3/SC(=S)NC3=O)c2)c1	20	0.92
COc1cc(OC)c([N+](=O)[O-])cc1/C=C(/C#N)C(=O)Nc1ccccc1	-1	1.1
Cc1ccc(C2CC(C(F)(F)F)n3ncc(C(=O)N(Cc4ccccc4)Cc4ccccc4)c3N2)cc1 (configuration not stated)	8	0.94
O=C(c1cc2n(n1)C(C(F)(F)F)CC(c1cccs1)N2)N1CCCC1 (configuration not stated)	-1	0.95
COC(=O)c1ccccc1NC(=O)COc1ccc(C)c(C)c1	6	0.63*
CCOC(=O)c1c(NC(=O)c2ccc([N+](=O)[O-])cc2)sc2c1CCCCC2	-10	0.98
SMILES	NS3h inh CB	Cy5 interf NS3h
COc1cc(/C=N\Nc2ccnc3cc(Cl)ccc23)ccc1O	-29	0.34*
COc1cc(/C=C2/SC(=S)N(C)C2=O)cc(Cl)c1OCc1ccccc1Cl	-7	0.96
Cc1cccc(OCC(=O)Nc2ccc(OCc3ccccc3)cc2)c1C	11	1.1
COc1ccccc1NC(=O)C(Cc1c[nH]c2ccccc12)NC(=O)Oc1ccccc1 (configuration not stated)	17	0.94
COc1cc(/C=C2\SC(N)=NC2=O)c([N+](=O)[O-])cc1OC	-15	0.77*
COc1cc(/C=C2/SC(=NS(=O)(=O)c3ccccc3)NC2=O)c([N+](=O)[O-])cc1OC	16	0.96
COc1ccc(NC(=O)CN(c2ccc(OC)cc2)S(C)(=O)=O)cc1	7	1
O=C(Nc1ccc(Cl)cc1)c1cc2ccccc2cc1O	5	0.98
CCOc1ccc(N(CC(=O)Nc2ccccc2C(=O)OC)S(=O)(=O)c2ccc(SC)cc2)cc1	2	1.1
CCc1ccc(NC(=O)C(=O)NCC2CCCO2)cc1 (configuration not stated)	18	0.75*
COc1ccc(C2CC(C(F)(F)F)n3ncc(C(=O)N(C)Cc4ccccc4)c3N2)cc1OC (configuration not stated)	28	0.6*
CCc1ccccc1NC(=O)CC1S/C(=N/N=C(C)\C=C\c2ccc(OC)cc2)NC1=O (configuration not stated)	-29	1.2*
COc1cc(/C=C2/C(=O)ON=C2c2ccc(Cl)cc2)ccc1O	6	0.94
O=C1Nc2ccccc2/C1=N/N=C\c1ccccc1[N+](=O)[O-]	33	0.59*
Cc1ccccc1C(=O)Nc1cccc(Cl)c1	5	0.96
COC(=O)c1cc(NC(=O)c2cccc(Cl)c2Cl)cc(C(=O)OC)c1	10	0.87
Cc1cc(NC(=O)c2ccc(Cl)cc2)ccc1-c1cc2ccccc2oc1=O	3	0.66*
N#CC1=C(N)C(C#N)(C#N)C(c2ccc(Cl)cc2Cl)C2CCCC=C12 (configuration not stated)	0	1.2*
CCOc1ccccc1NC(=O)C(=O)NCc1ccc(F)cc1	22	1
O=C(/C=C/c1cccc([N+](=O)[O-])c1)Nc1ccc2oc(-c3ccccc3F)nc2c1	-4	0.78*
C#CCOc1ccc(/C=C2\C(=O)NC(=O)N(c3ccc(Cl)cc3)C2=O)cc1	19	0.96
COc1ccc(C)cc1NC(=O)c1cccnc1	-9	1.1
Cc1ccc(C2CC(C(F)(F)F)n3nc(C(=O)Nc4ccc(F)cc4F)cc3N2)cc1 (configuration not stated)	2	0.57*
COc1ccc(C(=O)Nc2cc(Cl)ccc2Cl)cc1NC(C)=O	19	1.1
COc1cc(/C=C2\SC(=S)NC2=O)ccc1Oc1ccc([N+](=O)[O-])cn1	-3	0.89
SMILES	NS3h inh CB	Cy5 interf NS3h
CC(=O)Nc1ccc(-n2c(C)cc(/C=C(\C#N)C(=O)Nc3ccc(F)cc3)c2C)cc1	4	0.95
COc1ccc(CC(=O)Nc2ccc(Cl)c(C(F)(F)F)c2)cc1OC	8	1
CCN(CC)c1ccc(/C=C2\C(=O)NC(=O)N(c3ccccc3OC)C2=O)cc1	4	1.1
O=C1Nc2ccc([N+](=O)[O-])cc2C12NN=C(c1ccccc1)S2 (configuration not stated)	8	0.85
O=[N+]([O-])c1ccc(N2CCOCC2)cc1NCCc1ccccc1	30	0.67*
COc1ccc(N=Cc2ccc(O)c(OC)c2)cc1	11	0.8*
NC1=NC(=O)/C(=C\c2ccccc2Cl)S1	8	1.1
COc1ccc(C(=O)Nc2ccc(C(N)=O)cc2)cc1[N+](=O)[O-]	-2	0.78*
O=[N+]([O-])c1ccc(Cl)cc1NCCc1ccccc1	18	0.79*
CC(=O)N/C(=C\c1cccc([N+](=O)[O-])c1)C(=O)NC(C)C	6	1
Cc1c(Cl)cccc1N1C(=O)C2C3c4ccccc4C(C)(c4ccccc43)C2C1=O (configuration not stated)	5	1
CCOc1ccccc1NC(=O)C(=O)NCCc1ccc(OC)c(OC)c1	2	1.1
Cc1ccc([N+](=O)[O-])cc1-c1ccc(/C=C2\C(=O)NC(=O)N(c3ccc(Cl)cc3)C2=O)o1	9	1.3*
O=C1C(=O)N(c2cccc(Cl)c2)C(c2ccc([N+](=O)[O-])cc2)C1=C(O)c1ccccc1 (configuration not stated)	-13	1
COc1cc(/C=C2/SC(=S)N(CC(=O)Nc3ccccc3C(=O)O)C2=O)cc(OC)c1OC	10	1
Cc1ccc(NC(=O)N(Cc2ccccc2)C(C)C2CC2)cc1 (configuration not stated)	10	0.6*
CCCc1noc(-c2ccc(C(C)(C)C)cc2)n1	7	0.71*
COc1cc(C(=O)Nc2ccc(NC(C)=O)cc2)c([N+](=O)[O-])cc1OC	10	1
COc1ccc(C(=O)Nc2ccc(C(C)C)cc2)cc1[N+](=O)[O-]	7	0.98

Screening data as filed in PubChem BioAssay.
